Reference: PubChem BioAssay AID526 (National Center for Advancing Translational Sciences (NCATS), 2006)
The whole screen tested about 67,000 compounds, of which fewer than 10 were called active. The call rests on the fitted dose curve; in most records, active means well fitted activation curve with a large enough effect (not every such curve was filed as active); inconclusive means small, poorly fitted or top-dose-only effect, or another doubt; inactive means no such curve, though single readings can be large or run the other way. Not all results are given here.

Test: Ubiquitin-GFP Assay
Details: Ubiquitin-GFP reporter cells, proteasome inhibition, GFP fluorescence, untreated = 0%, 10 µM MG-132 = 100%; series mostly up to 45.9 µM
Excerpt: NIH Chemical Genomics Center [NCGC]
NIH Molecular Libraries Screening Centers Network [MLSCN]
The ubiquitin-proteasome pathway is present within all eukaryotic cells and plays roles in normal cellular functions and disease-related dysfunction. Proteins are tagged with a poly-ubiquitin chain that targets them for the proteasome, a multimeric protease, that degrades the protein into peptides and free ubiquitin. The proteasome has a key role in regulating cell cycle and growth and is known to control the levels of cyclins and CDK inhibitors as well as tumor suppressor proteins. Additionally, the activation of NF- B is controlled by ubiquitin-labeling and degradation of the inhibitory protein I B . […] With this in mind, proteasome inhibitors such as MG-132 and PS-341 have been used to inhibit tumor cell growth.
A cellular assay for ubiquitin-proteasome function was used to find chemical probes of this pathway. The assay used an ubiquitin-GFP construct expressed in U2OS cells (BioImage). Under basal conditions little GFP can be detected as it is degraded by the proteasome. However, treatment of the cells with a proteasome inhibitor such as MG-132 results in a rise in GFP levels that can be detected in as little as four hours. We used the Acumen-Explorer laser plate cytometer having a 488 nm laser as an excitation light source to detect the GFP. Compounds were screened in 1536-well plates using qHTS with a concentration-titration series range that varied from 46 uM to 2.9 nM.
NCGC Assay Protocol Summary:
Cells (U20S ps 2042) expressing ubiquitin (G76V-GFP) were maintained in DMEM with Glutamax-1 and high glucose, 10% FBS, 1% (v/v) penicillin-streptomycin, 0.5 mg/mL Geneticin (G418). The cells were seeded in 1536-well plates using a solenoid-based dispenser at 700 cells/5ul in DMEM medium with Glutamax-1 and high glucose containing 0.5% FBS, w/o phenol red, 25 mM HEPES. The plates were incubated at 37 °C/5% CO2 overnight. Then 23 nl of MG-132 in DMSO was added to the control wells at a final concentration of 10 uM. Next, 23 nL of library compounds in DMSO were added to the sample wells. The plates were incubated for 4 hrs at 37 °C/5% CO2. Following this incubation the plates were read on the Acumen using a cell object definition of 15 to 100 um in width and depth and a window of Total Intensity of between 77,200 and 2,720,000 FLU to enumerate GFP-expressing cells.
The %Activity was determined from the basal and MG-132 treated control wells. %Activity was determined by normalizing to the difference in signal between basal cells (0% Activity) and cells incubated with 10 uM of the proteasome inhibitor MG-132 (100% Activity). Concentration-response curves were fitted to the signals arising from the GFP fluorescence.
Assay Protocol Summary Table
Sequence Parameter Value Description
2. Time O/N 37C incubation
4. Compound 23 nL Libraries (46 uM to 2.9 nM)
5. Time 4 hr 37C incubation
6. Detector Acumen Total Intensity, GFP fluorescence (488 ex/515 em)
Keywords: NIH Roadmap, MLSCN, MLI, MLSMR, BioImage, proteasome, ubiquitin-GFP, qHTS, NCGC

Activation (GFP accumulation), inactive:
CCS(=O)(=O)N1CCCC(C(=O)NCCCN(C)Cc2ccccc2)C1 (stereo unspecified)
COC(=O)C1(S(=O)(=O)C2(C(=O)OC)CCCC2)CCCC1
CC(C)[C@H](CO)Nc1nc(Nc2cc(N)cc(Cl)c2)c2ncn(C(C)C)c2n1
O=c1cc(-c2ccc(O)c(O)c2)oc2cccc(O)c12
CC(C)NC[C@H](O)c1ccc2ccccc2c1
CCOC(=O)c1sc(NC(=O)CSc2nnc(-c3ccco3)o2)c(C(=O)OCC)c1C
CN1CCN(Cc2nc3c(c(=O)n(C)c(=O)n3C)n2Cc2cccc3ccccc23)CC1
O=C(O)[C@@H](S)[C@H](S)C(=O)O 4.35% [at 9.17 µM]
COC(=O)c1ccc(NC(=O)C(C)N2C(=O)c3ccccc3C2=O)cc1 (stereo unspecified)
CC(=O)N1CCC2(CC1)CCN(c1ccncc1)CC2
COCCn1c(=O)c(-c2ccc(OC)cc2)nc2cnc(Oc3cccc(Cl)c3)nc21
Cc1cccc(OCc2nnc(SCn3nnc4ccccc4c3=O)o2)c1
Fc1cccc(/C=N\N=C/c2cccc(F)c2)c1
COc1ccc(CNc2ncnc3ccc(-c4cccnc4)cc23)c(OC)c1
CC(C)(C)Nc1c(N)c(=O)oc2ccccc12 -4.55% [at 9.17 µM]
COc1ccccc1N1CCN(C[C@@H]2CN3C(=O)N(C)c4ccccc4C3=N2)CC1
CC[C@]1(C)CC(=O)NC1=O
Cc1cc(=O)[nH]c(SCc2cc(Cl)ccc2OC(F)F)n1
COc1ccc(NC(C)=O)cc1NC(=O)CN1CCN(C2c3ccccc3-c3ccccc32)CC1
COCC(=O)Nc1nnc(COc2ccccc2)s1
O=C(O)Cc1ccc(-c2ccccc2)cc1
CCCS(=O)(=O)N1CCN(C(=O)c2cccs2)CC1
CC1=C(C(=O)OC2CCCCC2)C(c2cccnc2)n2ncnc2N1 (stereo unspecified)
C1=C(N2CCOCC2)/C(=C/c2nc3ccccc3[nH]2)CC1 -10.8% [at 9.17 µM]
O=C(CSc1nnc(-c2cccnc2)n1Cc1ccco1)c1ccc(Cl)cc1
CC(C)(CSc1nncn1/N=C/c1ccco1)NS(=O)(=O)c1ccc(Cl)cc1
CCC(c1nnnn1Cc1ccco1)N(CCc1ccccc1)Cc1cc2cccc(C)c2[nH]c1=O (stereo unspecified)
CC(C(=O)O)N1C(=O)c2cccc3cccc1c23 (stereo unspecified)
CC[N+](C)(CC)CCC[n+]1c(-c2ccccc2)c2cc(N)ccc2c2ccc(N)cc21
CC1(C)S[C@@H]2[C@@H](NC(=O)[C@@H](N)c3ccccc3)C(=O)N2[C@H]1C(=O)O
Cc1ccc(CNC(=O)C2CC(=O)N(C3CCCCCCC3)C2)cc1 (stereo unspecified)
COc1ccccc1-n1nnnc1S(=O)(=O)Cc1ccc(Cl)cc1
Cc1nc(N2CCN(c3ncccn3)CC2)c2oc3ccccc3c2n1
CSc1ccc(S(=O)(=O)Nc2cccc(F)c2)cc1
O=C(NCc1cccs1)C1CCN(S(=O)(=O)c2ccc3c(c2)OCCO3)CC1
O=S(=O)(O)c1ccc(O)c2ncccc12.O=S(=O)(O)c1ccc(O)c2ncccc12.[Zn] 2.9% [at 9.17 µM]
CN(C)c1ccc(CNC23CN4CN(CN(C4)C2)C3)cc1
CCCn1c(C(O)c2cc(OC)ccc2OC)nc2ccccc21 (stereo unspecified)
Cc1cc(=O)n2nc(N3CCCC(C(=O)N4CCN(C)CC4)C3)sc2n1 (stereo unspecified)
CN(C)C(=O)/N=N\C(=O)N(C)C
CCCC(CCC(=O)OC)(C(=O)OCC)c1csc(N)n1 (stereo unspecified)
O=C(CSC1=NCCS1)Nc1nc(-c2ccccc2)cs1
COc1ccc(OC)c(C(=O)CSc2nnc(-c3cccs3)o2)c1
Cc1ccc2cccc(O)c2[n+]1[O-]
COc1ccc(OC)c(NC(=O)CSc2nc3cccnc3n2C)c1
CCCCC(=O)Nc1ccc(C(=O)NCCCn2ccnc2)cc1
CN1[C@H]2CC(OC(=O)[C@@H](CO)c3ccccc3)C[C@H]1[C@H]1O[C@H]12 (stereo partly specified)
Nc1ccc2c3c(cccc13)C(=O)NC2=O
Cc1ccc(Cn2ccc(NC(=O)C3C4CCC(C4)C3C(=O)O)n2)cc1 (stereo unspecified)
Cc1cccc(N2CCN(Cc3c(C)n(C)n(-c4ccccc4)c3=O)CC2)c1C -18.2% [at 9.17 µM]
Cc1onc(-c2ccccc2Cl)c1C(=O)NCCn1ccc2ccccc21
CCOC(=O)c1cc(-c2ccc(Cl)s2)nc2c1c(C)nn2C
COc1nc(NCc2ccc(Cl)cc2)nc(OC)n1 -9.93% [at 9.17 µM]
COc1ccc(-c2cc(C(F)(F)F)nc(SCCC(=O)NCc3ccco3)n2)cc1
COC(=O)C(C)Sc1ccc2nnc(-c3cccc(F)c3)n2n1 (stereo unspecified)
CCNc1ncc2nc(CCc3ccccc3)c(=O)n(-c3ccc(OC)cc3)c2n1
Cc1nnc(C)n1/N=C/c1ccc(C(C)C)cc1
O=C(CN1CCN(C2CCCCC2)CC1)Nc1ccccc1N1CCCCC1
CS(=O)(=O)N1CCC2(CCN(c3ccncc3)CC2)CC1
COc1ccccc1NC(=O)CSc1nnc(Cc2cccn2C)n1-c1ccc(F)cc1
CNC(=O)CN1C(=O)c2ccccc2S1(=O)=O
Oc1c(CN2CCOCC2)ccc(CN2CCOCC2)c1O -4.99% [at 9.17 µM]
Cc1cc(C)c2nc3c(c([C@H](O)[C@@H]4CCCCN4)c2c1)CC/C3=C/c1ccc(Cl)cc1 1.75% [at 9.17 µM]
O=C(Nc1c[nH]c(=O)[nH]c1=O)Oc1ccccc1 7.84% [at 9.17 µM]
CC(=O)Nc1nc(C)c(Cc2ccccc2)c(=O)[nH]1
O=C(NC(c1ccccc1)c1ccccc1)N1CCN(CCO)CC1
O=C(c1cnccn1)N1CCC2(CCN(Cc3cc(C(F)(F)F)cc(C(F)(F)F)c3)CC2)CC1
CC1(C)NC(=O)N(CCOc2cccc(Oc3ccccc3)c2)C1=O
Cc1ccccc1NC(=O)c1cnn(-c2ccccc2)c1NC(=O)c1ccco1
c1ccc(CSCCc2ccncc2)cc1 0.403% [at 9.17 µM]
CCOC(=O)c1cc2cc(C)ccc2[nH]1
Cn1c(=O)cc(OCCCC(=O)N2CCN(c3ccccn3)CC2)c2ccccc21
COc1ccccc1-n1c(CNC(=O)c2ccccc2)nnc1SCC(=O)Nc1nnc(C)s1
COc1ccccc1-c1nc(NCCNC(C)=O)c2ccccc2n1
CCc1ccc(-c2nnn(Cc3nc4ccccc4s3)n2)cc1
CC(=O)OCC(=O)[C@@]1(O)CC[C@@H]2[C@H]3CCC4=CC(=O)C=C[C@]4(C)[C@]3(F)[C@@H](O)C[C@@]21C
CCC(=O)N1c2ccc(S(=O)(=O)CCC(=O)N3CCN(c4ccccc4)CC3)cc2CC1C (stereo unspecified)
CN(C)c1nc2n(c(=O)n1)CCO2
c1ccc(CCN2CCN=C2Cc2ccccc2)cc1 -3.08% [at 9.17 µM]
COc1ccccc1N1CCN(C(=O)c2cc(-c3ccc(Cl)c(Cl)c3)on2)CC1
Cc1nc(NC(=O)CCC(=O)O)sc1C(=O)N(C)C
CN1CCN(CCCNC(=O)c2cc3c(=O)oc4ccccc4c3s2)CC1
COc1ccc(CC(=O)Nc2nc3n(n2)C(c2ccccc2)CC(=O)N3)cc1OC (stereo unspecified)
COc1c(C)c2c(c(O)c1C/C=C(\C)CCC(=O)O)C(=O)OC2
CN(C)CCSS(=O)(=O)O 9.1% [at 9.17 µM]
CCCn1c(C)nc2c(NCCCCN(CC)CC)nc(C)nc21
CCOC(=O)N1CCN(C(=O)Cc2ccc(-n3c(=S)[nH]c4ccccc4c3=O)cc2)CC1
CCN(CC)CCCCn1c(-c2ccccc2)nc2c(N3CCOCC3)nc(C)nc21
CCN(Cc1ccncc1)C(=O)c1cccc(S(=O)(=O)N2CCOCC2)c1
CN(C)CC/C=C1\c2ccccc2CSc2ccccc21
CC[C@@H]1Cc2cc(O)ccc2C2=C1c1ccc(O)cc1C[C@H]2CC
COc1ccc(C(=O)n2nc(-c3ccc(C)cc3)nc2N)cc1OC
O=C(C1CCC1)N1CCc2cc(S(=O)(=O)NCc3cccnc3)ccc21
CC(C)CNC(=O)c1cc(-c2ccc(Br)cc2)on1
CCn1c(CNC(=O)c2ccc(OC)c(OC)c2)nnc1SCC(=O)Nc1ccccc1
COCCNC(=O)c1snc2ccc(Cl)cc12
O=C(c1cc(C(F)(F)F)cc(C(F)(F)F)c1)N1CCC[C@@]2(CCN(c3ccccn3)C2)C1
COc1ccc(CCNC(=O)CSc2nc(C)nc3c2oc2ccccc23)cc1OC
Cc1nnc(SCC(=O)NCc2ccccc2)s1
COc1ccc2nccc(C(=O)O)c2c1
COC(=O)c1cc(NC(=O)CN2CCC(C(N)=O)(N3CCCCC3)CC2)cc(C(=O)OC)c1
COc1ccc(N(Cc2cc3cc(OC)ccc3[nH]c2=O)S(C)(=O)=O)cc1
O=C(CN1CCOCC1)N1CCCc2c1c(=O)oc1ccc(OCc3ccccc3)cc21
O=C(O)/C(=C/c1c(C(=O)O)[nH]c2cc(Cl)cc(Cl)c12)c1ccccc1
CCCn1c(-c2ccc(F)cc2)nc2c(NC3CCN(Cc4ccccc4)C3)nc(C)nc21 (stereo unspecified)
COc1ccc(N(CC(=O)NC(C)(C)C)C(=O)c2ccco2)cc1
